Assay results published in PubChem BioAssay.
Where “and” joins values, the source holds several entries; their conditions need not be identical. Equal entries are not always repeated. Inconclusive results are not listed. Calls of active or inactive are those of the source.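 Rule for the calls, unless noted: active = compounds whose cell count with miR-34 switched on is under 0.7 times the count with it off; inactive = the rest.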

Tests used:
[1] = viability loss in pontine glioma line – cell-based, SU-DIPG-XXV, MIPE5.0, CellTiter-Glo, qHTS, dose response (AID 1347065; cut-off not given, nearly all actives have AC50 up to about 26 µM;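 note: cells exposed to compound for 48 hours before ATP readout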); conditions: CellTiter-Glo ATP luminescence
[2] = JHH-DIPG-1 glioma cell viability, MIPE5.0 library, CellTiter-Glo luminescence, qHTS (AID 1347067; cut-off not given, nearly all actives have AC50 up to about 26 µM;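 note: cells exposed to compound for 48 hours before readout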); conditions: JHH-DIPG-1 glioma viability, CellTiter-Glo ATP luminescence
[3] = SU-DIPG-XXV glioma cell viability, MIPE5.0 library, qHTS (AID 1347068; cut-off not given, nearly all actives have IC50 up to about 30 µM)
[4] = sensitizers of A549 cells to miR-34 induction, primary screen, imaging, A549 dox-inducible miR-34, nuclei and caspase counts (AID 1347080); conditions: A549 miR-34 inducible, Hoechst nuclei count, 48 h
[5] = modifiers of HSF1 nuclear foci, imaging, Selleck Cancer Library (AID 1347162; in the data active = plate-normalised HSF1 focus index below about 0.46); conditions: human cells, at 10 µM; SSMD: measured here: HSF1 foci SSMD mean; cell count: measured here: cell number; plate-normalised HSF1 focus index: stronger effect = lower value
[6] = survival rescue of mitochondrial mutant cells in low glucose, primary screen, MELAS cybrids, Rieske KO mouse fibroblasts, CellTiter-Glo (AID 1508586;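 active = mean z-score across replicates of 1.96 or higher in either the MELAS or the Rieske mutant cell line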;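 note: z relative to plate mean and SD of compound and empty wells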)
[7] = molecular target: NAD(+) hydrolase SARM1 (Homo sapiens) (UniProt Q6SZW1); test: SARM1 TIR NADase inhibitors, cell lysate, NAD-Glo luminescence (AID 1508614;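 active = compound whose remaining NAD level is above about 45 nM, limit read from the data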;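 note: higher remaining NAD means stronger inhibition of SARM1 NADase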); conditions: SAM-TIR HEK293T lysate NADase, at 1 µM, stronger effect = higher value
[8] = viability rescue of complex I mutant cybrids, primary screen, cell-based, galactose medium, ATP luminescence (AID 1645843;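 active = z-score of at least 1.8 in each of two replicates, scored against plate mean and spread of sample wells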;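 note: positive z means more ATP and so rescue of galactose-driven cybrid death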); conditions: complex I mutant cybrid cells, 72 h, stronger effect = higher value
[9] = LFS_MB_P medulloblastoma growth inhibition, cell-based, chromothripsis tumors, cisplatin or BGB combos (AID 1671449; in the data active = inhibition above about 80%;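 note: cells exposed for 96 hours; 0% = vehicle DMSO and 100% = killing by high DMSO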); conditions: LFS_MB_P medulloblastoma cells
[10] = HDN33 neuroblastoma growth inhibition, cell-based, chromothripsis tumors, cisplatin or BGB combos (AID 1671450; in the data active = inhibition above about 80%;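 note: cells exposed to compound for four days; 0% = vehicle DMSO and 100% = cell killing by high DMSO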); conditions: HDN33 neuroblastoma cells, stronger effect = higher value
[11] = ICB984 medulloblastoma cell growth inhibition, synergistic combos for chromothripsis tumors, cisplatin or BGB combos (AID 1671451; call rule not given here;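 note: cells exposed for 96 hours before readout; 0% = vehicle DMSO and 100% = killing by high DMSO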); conditions: ICB984 medulloblastoma cells, drug combinations, stronger effect = higher value
[12] = LFS_MB_1R medulloblastoma cell growth inhibition, synergistic combos for chromothripsis tumors, cisplatin or BGB combos (AID 1671452; in the data active = inhibition above about 80%;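 note: cells exposed for 96 hours before readout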); conditions: LFS_MB_1R medulloblastoma cells, stronger effect = higher value
[13] = HTB85 osteosarcoma cell growth inhibition, synergistic combos for chromothripsis tumors, BGB or cisplatin IC20 combos (AID 1671453; in the data active = inhibition above about 80%;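 note: cells exposed for 96 hours before readout; 0% = vehicle DMSO and 100% = high DMSO killing control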); conditions: HTB85 osteosarcoma cells, drug combinations, stronger effect = higher value
[14] = CRL2098 osteosarcoma cell growth inhibition, synergistic combos for chromothripsis tumors, BGB or cisplatin IC20 combos (AID 1671454; in the data active = inhibition above about 80%;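 note: cells exposed for 96 h before readout; 0% = vehicle DMSO and 100% = killing by high DMSO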); conditions: CRL2098 osteosarcoma cells, drug combinations, stronger effect = higher value
[15] = HD-MB03 medulloblastoma cell growth inhibition, synergistic combos for chromothripsis tumors, BGB or cisplatin IC20 combos (AID 1671455; in the data active = inhibition above about 83%;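 note: 0% = vehicle DMSO and 100% = high DMSO as cytotoxic control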); conditions: HD-MB03 medulloblastoma cells, stronger effect = higher value
[16] = SU-DIPG-VI glioma cell viability, MIPE4.0 library, CellTiter-Glo luminescence, qHTS (AID 1347066; cut-off not given, nearly all actives have AC50 up to about 30 µM;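 note: cells exposed to compound for 48 hours before readout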); conditions: CellTiter-Glo ATP luminescence
[17] = phospholipid biosynthesis inhibitors in animal cells, primary screen, cell-based, LOPAC library, screen 4 (AID 1347384; call rule not given here); conditions: phospholipid biosynthesis inhibition screen, at 10 µM
[18] = molecular target: Mitogen-activated protein kinase 7 (Homo sapiens) (UniProt Q13164); test: ERK5 transactivation activators in reporter cells, primary screen, cell-based, HTS (AID 1508626;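 active = luciferase signal above three times the same-plate solvent-only control wells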;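 note: luciferase driven by Gal4-ERK5 fusion binding five Gal4 sites before minimal TATA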); conditions: HeLa Gal4-ERK5 transactivation, 18 h, at 5 µM, stronger effect = higher value
[19] = stronger effect = lower value, cell number ratio, induced over uninduced
[20] = measured here: relative caspase fold change +Dox/-Dox
[21] = measured here: total cells with miR-34 induction, stronger effect = lower value
[22] = measured here: total cells without miR-34 induction
[23] = MELAS cybrid survival, CellTiter-Glo 48 h, stronger effect = higher value
[24] = Rieske KO mouse fibroblast survival, CellTiter-Glo 72 h
[25] = measured here: combination with BGB IC40, at 0.05 µM

Mitogen-activated protein kinase 7 (Homo sapiens), sequence (Q13164 whole entry, looked up, the tested form may be a part): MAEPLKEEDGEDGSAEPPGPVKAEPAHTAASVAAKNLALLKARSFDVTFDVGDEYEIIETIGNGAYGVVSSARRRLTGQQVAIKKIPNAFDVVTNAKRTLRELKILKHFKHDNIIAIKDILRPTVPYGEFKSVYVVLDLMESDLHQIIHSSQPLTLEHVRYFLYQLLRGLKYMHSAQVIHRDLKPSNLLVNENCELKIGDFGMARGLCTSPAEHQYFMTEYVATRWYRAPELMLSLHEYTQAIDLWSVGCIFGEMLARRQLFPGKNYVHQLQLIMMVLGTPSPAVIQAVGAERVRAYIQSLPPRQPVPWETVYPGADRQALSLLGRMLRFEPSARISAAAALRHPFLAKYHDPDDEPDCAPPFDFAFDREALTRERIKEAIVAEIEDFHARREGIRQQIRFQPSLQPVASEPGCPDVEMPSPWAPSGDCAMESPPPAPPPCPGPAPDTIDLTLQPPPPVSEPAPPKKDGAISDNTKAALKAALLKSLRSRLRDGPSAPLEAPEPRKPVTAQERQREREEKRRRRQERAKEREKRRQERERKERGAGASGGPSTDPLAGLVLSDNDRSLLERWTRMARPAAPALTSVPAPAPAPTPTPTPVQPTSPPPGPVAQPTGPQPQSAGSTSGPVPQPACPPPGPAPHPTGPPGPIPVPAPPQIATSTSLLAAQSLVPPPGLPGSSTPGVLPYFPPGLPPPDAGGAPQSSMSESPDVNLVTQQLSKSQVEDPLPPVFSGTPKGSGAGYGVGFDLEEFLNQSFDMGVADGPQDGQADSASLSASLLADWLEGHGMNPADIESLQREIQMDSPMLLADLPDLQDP
NAD(+) hydrolase SARM1 (Homo sapiens), sequence (Q6SZW1 whole entry, looked up): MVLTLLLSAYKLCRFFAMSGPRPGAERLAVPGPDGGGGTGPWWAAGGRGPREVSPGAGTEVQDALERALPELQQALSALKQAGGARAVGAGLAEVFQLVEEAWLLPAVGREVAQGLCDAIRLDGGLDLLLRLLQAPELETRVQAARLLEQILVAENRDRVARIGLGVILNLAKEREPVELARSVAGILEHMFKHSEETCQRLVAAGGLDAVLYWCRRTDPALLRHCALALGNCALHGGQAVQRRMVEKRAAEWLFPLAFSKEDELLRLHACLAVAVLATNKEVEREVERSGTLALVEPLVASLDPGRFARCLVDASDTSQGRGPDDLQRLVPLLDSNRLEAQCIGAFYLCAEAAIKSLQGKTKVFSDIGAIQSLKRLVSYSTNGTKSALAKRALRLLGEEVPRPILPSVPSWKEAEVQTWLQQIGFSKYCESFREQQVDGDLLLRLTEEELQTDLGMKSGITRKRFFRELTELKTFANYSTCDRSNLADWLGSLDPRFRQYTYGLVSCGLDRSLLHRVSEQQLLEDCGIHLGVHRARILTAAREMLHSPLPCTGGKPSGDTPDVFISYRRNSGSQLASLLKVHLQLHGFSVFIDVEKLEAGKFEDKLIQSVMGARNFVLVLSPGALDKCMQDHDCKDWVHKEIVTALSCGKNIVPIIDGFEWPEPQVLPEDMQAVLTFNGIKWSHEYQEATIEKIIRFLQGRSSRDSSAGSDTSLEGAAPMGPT

Structure (SMILES): CNNCc1ccc(C(=O)NC(C)C)cc1
- outcome [1]: inactive
- outcome [2]: inactive
- outcome [3]: inactive
- fold change [4, 19]: 0.927 (inactive) and 0.93 (inactive) and 0.882 (inactive)
- fold change [4, 20]: 0.658 and 1.32 and 1.82
- cell count [4, 21]: 8930 and 9660 and 9580
- cell count [4, 22]: 9640 and 10400 and 10900
- SSMD [5]: 2.76
- cell count [5]: 7850
- plate-normalised HSF1 focus index [5]: 1.17 (inactive)
- z-score [6, 23]: -0.384 (inactive) and 0.576 (inactive)
- z-score [6, 24]: -1.08 and 0.362
- remaining NAD [7]: 10 nM (inactive)
- z-score [8]: -0.975 (inactive) and 0.615 (inactive)
- inhibition ([9]; at 0.5 µM, stronger effect = higher value): -4.96% (inactive) and -7.28% (inactive)
- inhibition ([9]; measured here: combination with BGB IC20, at 0.005 µM): 0.865% and -3.27%
- inhibition ([9]; measured here: combination with BGB IC40, at 0.005 µM): 4.15% and 7.38%
- inhibition [9, 25]: -4.16% and -2.23%
- inhibition ([9]; measured here: combination with cisplatin, at 0.5 µM, stronger effect = higher value): -13.4% and -33.1%
- inhibition ([9]; measured here: combination with cisplatin, at 5 µM, stronger effect = higher value): 33.1% and 11.1%
- inhibition ([10]; BGB combo, at 5 µM): 11.7% and 16.1%
- inhibition ([10]; at 0.5 µM): 10.7% (inactive) and 6.09% (inactive)
- inhibition ([10]; cisplatin combo, at 5 µM): 11.5% and 15.1%
- inhibition ([10]; measured here: with BGB IC20 combination, at 0.5 µM): 8.82% and -6.43%
- inhibition ([10]; measured here: with cisplatin IC20 combination, at 0.5 µM): 7.54% and 20.8%
- inhibition ([10]; single agent, at 5 µM): 17.8% and 2.31%
- inhibition ([11]; BGB IC20 combo, at 0.005 µM): 9.83% and 1.87%
- inhibition ([11]; BGB IC40 combo, at 0.005 µM): -24.6% and -19.9%
- inhibition ([11]; BGB IC40 combo, at 0.05 µM): -27.1% and 7.42%
- inhibition ([11]; at 0.5 µM): -17.4% (inactive) and -14% (inactive)
- inhibition ([11]; cisplatin combo, at 0.05 µM): -31.7% and 4.83%
- inhibition ([11]; cisplatin combo, at 0.5 µM): -11.9% and -3.72%
- inhibition ([11]; cisplatin combo, at 5 µM): 2.16% and -28.3%
- inhibition ([11]; measured here: 5 uM single agent, at 5 µM): 3.31% and -11.8%
- inhibition ([12]; at 0.5 µM): 9.11% (inactive) and -17.9% (inactive)
- inhibition [12, 25]: 11.1% and -7.89%
- inhibition ([12]; measured here: combination with cisplatin, at 0.5 µM): 9.64% and -15.3%
- inhibition ([12]; measured here: combination with cisplatin, at 5 µM): -32.2% and -1.85%
- inhibition ([13]; at 0.5 µM): -1.94% (inactive) and -4.22% (inactive)
- inhibition ([13]; measured here: with BGB IC20, at 0.5 µM): 2.72% and -14.1%
- inhibition ([13]; measured here: with BGB IC20, at 5 µM): 4.14% and -30.2%
- inhibition ([13]; measured here: with cisplatin IC20, at 0.5 µM): -5.46% and -13.6%
- inhibition ([13]; measured here: with cisplatin IC20, at 5 µM): -7.6% and -38.8%
- inhibition ([13]; single agent, at 5 µM): 3.42% and -2.23%
- inhibition ([14]; at 0.5 µM): 3.58% (inactive) and -35.9% (inactive)
- inhibition ([14]; measured here: combination with BGB at IC20, at 0.5 µM): -18.3% and -64.1%
- inhibition ([14]; measured here: combination with cisplatin at IC20, at 0.5 µM): -1.94% and -14.9%
- inhibition ([15]; at 0.5 µM): 1.99% (inactive) and 3.37% (inactive)
- inhibition ([15]; measured here: combo with BGB at IC20, at 0.5 µM): -4.48% and 4.11%
- inhibition ([15]; measured here: combo with cisplatin at IC20, at 0.5 µM): 6.48% and 0.786%

Structure (SMILES): NNc1nncc2ccccc12
- outcome [1]: inactive
- outcome [16]: inactive
- outcome [2]: inactive
- fold change [4, 19]: 1.01 (inactive) and 0.821 (inactive)
- fold change [4, 20]: 1.23 and 1.05
- cell count [4, 21]: 10000 and 10300
- cell count [4, 22]: 9890 and 12600
- outcome [17]: inactive
- remaining NAD [7]: 10 nM (inactive)
- luciferase signal [18]: 280 AU (active)
- z-score [8]: 0.12 (inactive)

Structure (SMILES): CCCN(CCC)C(=O)C(CCC(=O)O)NC(=O)c1ccccc1 (stereo unspecified)
- outcome [1]: inactive
- outcome [2]: inactive
- outcome [3]: inactive
- fold change [4, 19]: 1.06 (inactive) and 0.936 (inactive) and 0.845 (inactive)
- fold change [4, 20]: 0.941 and 0.892 and 4.08
- cell count [4, 21]: 10500 and 8340 and 11300
- cell count [4, 22]: 9940 and 8900 and 13400
- outcome [17]: inactive
- z-score [6, 23]: -1.04 (inactive)
- z-score [6, 24]: -0.386
- remaining NAD [7]: 10 nM (inactive)
- luciferase signal [18]: 108 AU (inactive)
- z-score [8]: 0.665 (inactive)

Structure (SMILES): CCOc1cc(N)c(Cl)cc1C(=O)NCC1CN(Cc2ccc(F)cc2)CCO1 (stereo unspecified)
- outcome [1]: inactive
- outcome [16]: inactive
- outcome [3]: inactive
- fold change [4, 19]: 0.847 (inactive) and 0.952 (inactive)
- fold change [4, 20]: 1.51 and 0.602
- cell count [4, 21]: 7930 and 7020
- cell count [4, 22]: 9370 and 7370
- z-score [6, 23]: -0.303 (inactive)
- z-score [6, 24]: -0.205
- z-score [8]: 0.725 (inactive)

Structure (SMILES): COc1cc(OC)c(C(=O)CCCN2CCCC2)c(OC)c1
- outcome [1]: inactive
- outcome [16]: inactive
- outcome [3]: inactive
- fold change [4, 19]: 0.858 (inactive) and 0.948 (inactive) and 0.902 (inactive)
- fold change [4, 20]: 1.32 and 1.94 and 0.958
- cell count [4, 21]: 8900 and 10500 and 8390
- cell count [4, 22]: 10400 and 11000 and 9300
- z-score [6, 23]: -0.379 (inactive) and 0.339 (inactive)
- z-score [6, 24]: -0.346 and 0.199
- remaining NAD [7]: 10 nM (inactive)
- luciferase signal [18]: 40 AU (inactive)
- z-score [8]: 0.65 (inactive)
